TRHR agonist: TRH receptor (human) agonism; TRHR cells, calcium flux fluo-8, FDSS agonist mode; 360,000 tested, 0.18% active; AID 493084; activation, % at 2 µM; in the data active = activation above about 30%; also: 0% is about no effect
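In this calcium-flux screen, cells bearing human TRHR are dye-loaded with fluo-8, baselined for 10 cycles, then exposed to library compounds; positive kinetic calcium responses during the agonist phase mark hits, with TRH as control.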
GLP1R ag: GLP-1 receptor (human) agonism; AID 624172; Potency, µM (series often up to 45.6 µM), for the others: at the top dose activation, hits mostly activators; 380,000 tested, 0.007% active; P43220; HEK293 GLP-1R CRE-luciferase, luminescence, 4-6 h; cells express a hypersensitive GLP-1R form; also: potency is read from the fitted curve at half-maximal effect; % of control where 0% means no effect
PTHR1 agonist: agonists of human PTHR1 parathyroid hormone receptor. HEK293 GP2 PTHR1 cells, GloSensor cAMP luminescence, 1 h. Potency, µM (top dose mostly 115 µM), for the others: at the highest dose activation, hits mostly activators. Q03431. 410,000 tested, 0.075% active. AID 743266; also: potency is read from the fitted curve at half-maximal effect; nearly all actives have a fitted effect of over 55% in size
Target sequence (Q03431 whole entry, looked up): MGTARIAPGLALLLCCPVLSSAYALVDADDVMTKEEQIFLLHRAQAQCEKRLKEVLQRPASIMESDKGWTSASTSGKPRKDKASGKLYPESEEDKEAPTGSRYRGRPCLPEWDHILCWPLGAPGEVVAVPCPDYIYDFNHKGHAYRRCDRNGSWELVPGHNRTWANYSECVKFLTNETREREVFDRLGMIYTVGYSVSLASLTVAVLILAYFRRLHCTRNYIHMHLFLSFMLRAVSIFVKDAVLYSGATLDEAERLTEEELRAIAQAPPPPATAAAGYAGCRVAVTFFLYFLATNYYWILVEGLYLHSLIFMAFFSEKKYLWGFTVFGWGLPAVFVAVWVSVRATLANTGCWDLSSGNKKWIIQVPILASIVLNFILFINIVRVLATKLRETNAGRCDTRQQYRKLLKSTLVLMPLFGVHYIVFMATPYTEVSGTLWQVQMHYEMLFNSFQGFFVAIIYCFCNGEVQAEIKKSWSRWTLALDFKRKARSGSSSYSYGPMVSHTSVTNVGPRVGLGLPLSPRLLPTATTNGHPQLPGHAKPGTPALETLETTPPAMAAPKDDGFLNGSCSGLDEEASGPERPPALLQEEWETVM
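HEK-293-derived GP2 cells expressing PTHR1 and a GloSensor cAMP reporter, 3,000/well, plated overnight, given luciferin plus IBMX (each 0.5 mM as added) for 1 h at 37 °C, then compound for 1 h at 37 °C. Luminescence was read after 15 min at room temperature.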
TRHR enhancer: TRH receptor (human) allosteric enhancement; P34981; AID 493056; enhancement, % at 2 µM; 360,000 tested, 0.66% active; TRHR cells, fluo-8 calcium fluorescence, EC20 TRH enhancement; in the data active = enhancement above about 30%; also: 0% is about no effect
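TRHR-expressing cells loaded with fluo-8 calcium dye were read kinetically (ex 480/em 530) during compound addition, then stimulated with an EC20 of TRH (10 nM final). Enhancement of the Gq-mediated intracellular calcium response was scored.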
GLP1R inv ag: GLP-1 receptor (human) inverse agonism | HEK293 GLP-1R CRE-luciferase, luminescence, 24 h; GLP-1R form is constitutively active | 410,000 tested, 1.6% active | Potency, µM (highest dose often 38.3 µM), without a hit: top-dose activity change, negative = inhibition, usual class: inhibitors | P43220; also: potency is read from the fitted curve at half-maximal effect; % is scaled to controls: 0 for no effect and ±100 for the full control effect; nearly all actives have a fitted effect of over 55% in size
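Stable HEK293 clone (constitutively active GLP-1R + cAMP-response luciferase); 200 cells/uL plated, 12 h pre-culture, compound 24 hr, 37 deg C/5% CO2; detection reagent 12 min RT; luminescence.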
HEK293 tox: cytotoxicity counter-screen for GLP-1 receptor inverse agonists; 410,000 tested, 0.13% active; HEK293 cAMP-luciferase reporter cells, luminescence, 24 h; Potency, µM (highest dose often 38.3 µM), without a hit: at the highest dose activity change, negative = inhibition, most hits filed as inhibitors; AID 624418;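 also: loss of luciferase light is scored as toxicity; potency is read from the fitted curve at half-maximal effect; % is scaled to controls: 0 for no effect and ±100 for the full control effect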
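Compound-treated cells are incubated 24 hr at 37 deg C under 5% CO2 after a 12 hour attachment period, then luciferase detection reagent is added and luminescence is measured following 12 min at room temperature; lowered signal indicates toxicity.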
* = called active by the depositor; i = inactive; ? = inconclusive; . = no result shown; [ ] = remark or other dose. Sampled rows, rich in hits. Any-hit rate of the full collection: about 2.4%. Unless noted, calls follow the shape of the dose curve; as a rule, active = well fitted curve in the direction sought with a large enough effect; inconclusive = small, poorly fitted or top-dose-only effect, or another doubt; inactive = no such curve, though single readings can be large; an effect the other way counts as inactive or inconclusive.

SMILES	TRHR agonist	GLP1R ag	PTHR1 agonist	TRHR enhancer	GLP1R inv ag	HEK293 tox
Oc1ccccc1N1CCN(c2ncnc3scc(-c4ccccc4)c23)CC1	0	14%	-12%	3	11µM*	-26%
CCc1ccc(CNC(=O)c2ccc3c(c2)c(C)c(C)n3Cc2ccccc2)cc1	1	.	i	-3	10µM*	2%
CCOc1cccc(CN2CCCC(N3CCc4ccccc4C3)C2)c1O (configuration not stated)	0	7%	-23%	-2	-22%	1%
O=C(c1ccccc1)N(Cc1ccccc1)Cc1ccccc1	1	14%	-5%	-7	?	4%
S=c1nc2ccccc2c2nc(-c3ccccc3)[nH]n12	0	-3%	i	23	?	0.89µM*
CC(C)OCCCNC(=O)CCCn1c(SCC(N)=O)nc2c(sc3ccccc32)c1=O	0	.	i	15	5%	-2%
CCOc1ccc(C(=O)N2CCN(Cc3cc(=O)n4nc(-c5cccc(OC)c5)sc4n3)CC2)cc1	-1	.	-17%	-3	-3%	7%
Cc1ccc(CN2COc3ccc4c(-c5ccccc5)cc(=O)oc4c3C2)cc1	1	.	-3%	55*	2%	2%
CCOc1ccc(-c2[nH]ncc2Oc2ccccc2OC)c(O)c1	-1	10%	-63%[57.5 µM]	-1	8.9µM*	?
O=C(NC12CC3CC(CC(C3)C1)C2)c1cc(F)c(F)cc1Cl	0	-3%	-38%	1	10µM*	-1%
CCN(CCCNC(=O)c1ccc(Sc2ccc(Cl)cc2)c(NC(C)=O)c1)c1ccccc1	-1	.	-29%	3	10µM*	-9%
COc1ccnc(CSC(N)=Nc2ccccc2C(F)(F)F)c1	0	1%	-14%	-17	-2%	-1%
Cc1ccc(N(CC(=O)Nc2cccc(Cl)c2)S(=O)(=O)c2cccs2)cc1	5	-2%	-10%	-4	-26%	-8%
CCCCC(=O)NC(c1ccco1)c1c(O)ccc2ccccc12 (configuration not stated)	1	-5%	-4%[57.5 µM]	-1	8.9µM*	-7%
Cc1ccc(Cn2ccsc2=NC(=O)CCl)cc1	0	20%	-67%	0	10µM*	-40%
O=C(CSc1nnc(Cn2nnc3ccccc32)o1)N(Cc1ccc(F)cc1)c1ccccc1	0	-2%	-73%[57.5 µM]	-4	11µM*	1%
Cc1c(C(=O)NCCc2ccccc2)oc2ccccc12	8	12%	-28%	-6	?	-1%
COc1ccccc1CN1CCC(CNS(=O)(=O)c2cc(-c3cc(C)no3)ccc2OC)CC1	0	14%	-2%	-3	11µM*	-16%
COC(=O)c1[nH]c2cc(OC)ccc2c1NC(=O)CCN1CCN(c2ccccc2)CC1	0	21%	i	-11	-6%	4%
CCOc1ccc(CCNC(=O)c2cccc(NC3=NC4CS(=O)(=O)CC4S3)c2)cc1 (configuration not stated)	-1	-4%	-19%	34*	0%	7%
COc1ccccc1CNC(=O)c1cccc(-c2ccc(C)c3ccccc23)n1	0	.	.	1	.	.
COc1cccc(Oc2ccc(S(=O)(=O)N3CCCC3)cc2[N+](=O)[O-])c1	-1	7%	-9%	32*	?	1%
CCc1ccc(Oc2c(C(F)(F)F)oc3c(CN4CCN(CC)CC4)c(O)ccc3c2=O)cc1	4	.	-14%	-3	?	24%
O=c1[nH]c(C2CCN(S(=O)(=O)c3cccc(C(F)(F)F)c3)CC2)nc2c1nnn2Cc1cccc(F)c1	0	6%	i	19	7.9µM*	?
CC(C)[C@H]1COCCS(=O)(=O)N1Cc1ccccc1-c1ccc(F)cc1	.	0%	-13%	.	?	18%
SMILES	TRHR agonist	GLP1R ag	PTHR1 agonist	TRHR enhancer	GLP1R inv ag	HEK293 tox
CC(=O)Nc1ccc2c(c1)Cc1c-2cc(Br)c(N)c1Br	.	-1%	-5%	.	42%	0%
O=C(c1ccco1)N(Cc1ccco1)Cc1cc2ccccc2[nH]c1=O	1	14%	-3%	-2	-25%	-5%
CN(C)C(=S)Nc1nc2ccccc2s1	0	-2%	-47%	0	0.63µM*	?
CCOC(=O)C1(CCCc2ccccc2)CCN(C(=O)CSC)CC1	0	13%	-18%	-7	?	4%
Cc1ccc(-n2c(C)n[nH]c2=S)cc1	0	-5%	i	11	17%	-3%
CCN1CCN(C(=O)c2cnn(-c3cccc(Cl)c3)c2C2CCN(C(=O)OC(C)(C)C)CC2)CC1	2	.	?	37*	5%	6%
O=C(CSc1nnc(CNC(=O)c2ccc(F)cc2)o1)NCCc1ccccc1	0	1%	-20%	-3	-3%	-2%
CCCCCOc1ccc(NC(=O)Cn2c(-c3cncs3)nc3ccccc32)cc1	0	.	-14%	1	-3%	1%
Fc1ccccc1NC(=S)N/N=C/c1ccccc1Br	-1	13%	-6%	-1	?	5.6µM*
COc1cccc(C(C(=O)NC2CCCC2)N2CCN(c3cc(C)ccc3C)CC2)c1OC (configuration not stated)	.	.	i	.	8.9µM*	-8%
COc1cccc(OC)c1OCCCCN1CCC(Cc2ccccc2)CC1	0	-1%	-17%	-2	?	-8%
CC(C)OC(=O)c1ccc(NC(=O)c2cccc(-n3cnnn3)c2)cc1	7	8%	-34%	-2	7.1µM*	-24%
COC(=O)c1cc(=O)n(C2CC2)c(=NC2CC2)s1	-1	-13%	?	-5	0%	7%
CC1CN(C(=O)CCC(=O)NCc2ccccc2)c2cc(Cl)ccc2O1 (configuration not stated)	-1	-6%	0%	-4	10µM*	-4%
CC(=O)N/N=C(\C)CC(=O)Nc1cccc(C(F)(F)F)c1	0	5%	4%	-4	?	-1%
CCN1C(=O)CC(NNC(=O)c2ccccc2)C1=O (configuration not stated)	1	-2%	i	0	5%	-6%
NC(=S)NN=C1c2cc(OCCN3CCOCC3)ccc2-c2ccc(OCCN3CCOCC3)cc21	-2	-7%	-56%	-3	7.9µM*	1.4µM*
NC(=O)c1ccsc1NC(=O)c1nc(-c2ccccc2)n(-c2ccccc2)n1	0	0%	-11%	-1	0%	-5%
CCc1nn(CC(=O)NCCN(CC(C)C)CC(C)C)c(=O)c2cc3sc(C)cc3n12	0	.	?	55*	-13%	4%
COc1ccc(OC)c(C(=O)COC(=O)C(CCSC)NC(=O)COc2ccccc2)c1 (configuration not stated)	2	15%	i	-3	1%	-3%

Screens as filed in PubChem BioAssay.
